# Data published in PubChem BioAssay (EPA / NIEHS).
# More than one record can exist for a structure, and the calls need not agree. Calls of active or inactive are those of the source. The calls were made as follows: active = hit-call score of the fitted dose curve at least 0.9, where 1 is the maximum; inactive = score below 0.9.
# Key:
# [1] = read-out: Thrombomodulin, THBD (gene 7056); test: BSK_CASM3C_Thrombomodulin: BioMAP Diversity Plus: CASM3C Assay for Thrombomodulin Biomarker Activity (AID 2283051); details: primary human coronary artery smooth muscle cells; actives raise or lower the signal;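 also: thrombomodulin protein level measured by ELISA 24 h after dosing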
# [2] = read-out: Tissue Factor, F3 (gene 2152); test: BSK_CASM3C_TissueFactor: BioMAP Diversity Plus: CASM3C Assay for Tissue Factor Biomarker Activity (AID 2283052); details: primary human coronary artery smooth muscle cells; actives raise or lower the signal;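 also: cell surface tissue factor protein level read by ELISA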
# [3] = read-out: Interferon-gamma inducible Protein 10 (IP10), CXCL10 (gene 3627); test: BSK_hDFCGF_IP10: BioMAP Diversity Plus: hDFCGF Assay for Interferon-gamma inducible Protein 10 (IP10) Biomarker Activity (AID 2283053); details: primary human foreskin fibroblasts; actives raise or lower the signal
# Outline: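 Human foreskin fibroblast primary cells (hDFCGF system) were dosed with chemical and assayed at 24 h; IP-10 measured by ELISA. Activity fitted bidirectionally relative to DMSO negative control as baseline.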
# [4] = read-out: Urokinase-type plasminogen activator receptor (uPAR), PLAUR (gene 5329); test: BSK_CASM3C_uPAR: BioMAP Diversity Plus: CASM3C Assay for Urokinase-type plasminogen activator receptor (uPAR) Biomarker Activity (AID 2283054); details: primary human coronary artery smooth muscle cells; actives raise or lower the signal;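 also: cell-surface uPAR protein level quantified by ELISA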
# [5] = read-out: Vascular cell adhesion molecule 1 (VCAM1), VCAM1 (gene 7412); test: BSK_CASM3C_VCAM1: BioMAP Diversity Plus: CASM3C Assay for Vascular cell adhesion molecule 1 (VCAM1) Biomarker Activity (AID 2283055); details: primary human coronary artery smooth muscle cells; actives raise or lower the signal;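 also: VCAM-1 protein level quantified by ELISA on the cells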
# [6] = read-out: Collagen III, COL3A1 (gene 1281); test: BSK_hDFCGF_CollagenIII: BioMAP Diversity Plus: hDFCGF Assay for Collagen III Biomarker Activity (AID 2283056); details: primary human foreskin fibroblasts; actives raise or lower the signal
# Outline: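 Cells: human foreskin fibroblasts, primary. Dosing followed by 24 h incubation, then ELISA for collagen III. Both increases and decreases scored relative to DMSO.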
# [7] = read-out: Epidermal growth factor receptor (EGFR), EGFR (gene 1956); test: BSK_hDFCGF_EGFR: BioMAP Diversity Plus: hDFCGF Assay for Epidermal growth factor receptor (EGFR) Biomarker Activity (AID 2283057); details: primary human foreskin fibroblasts; actives raise or lower the signal
# Outline: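 Primary human foreskin fibroblasts were exposed to compound for 24 h, after which cell-surface EGFR was quantified by ELISA. Activity was fitted bidirectionally against the DMSO negative control as baseline.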
# [8] = read-out: Interleukin-8 (IL8), CXCL8 (gene 3576); test: BSK_hDFCGF_IL8: BioMAP Diversity Plus: hDFCGF Assay for Interleukin-8 (IL8) Biomarker Activity (AID 2283058); details: primary human foreskin fibroblasts; actives raise or lower the signal
# Outline: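 IL-8 levels from compound-treated primary human fibroblasts were read by ELISA at 24 h, with DMSO serving as baseline for bidirectional fitting.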
# [9] = BSK_hDFCGF_Proliferation: Cell Proliferation Assessment in the BioMAP Diversity Plus: hDFCGF Assay (AID 2283059); details: primary human foreskin fibroblasts;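 also: curves fitted for both rise and fall of signal versus DMSO baseline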
# Outline: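 Sub-confluent human foreskin fibroblast cultures receive test chemical […]. Relative cell number is quantified by sulforhodamine B staining (0.1%, after 10% TCA fixation) at 560 nm, with bidirectional fitting referenced to DMSO.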
# [10] = read-out: Macrophage colony-stimulating factor (MCSF), CSF1 (gene 1435); test: BSK_hDFCGF_MCSF: BioMAP Diversity Plus: hDFCGF Assay for Macrophage colony-stimulating factor (MCSF) Biomarker Activity (AID 2283060); details: primary human foreskin fibroblasts; actives raise or lower the signal
# Outline: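 M-CSF levels, determined by ELISA, are taken at 24 h after dosing human skin fibroblasts. Responses in either direction are fitted with DMSO serving as the baseline.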
SMILES,AC50 [1],outcome [2],AC50 [3],outcome [4],outcome [5],outcome [6],outcome [7],outcome [8],AC50 [9],AC50 [10],outcome [1],outcome [3],outcome [9],outcome [10],AC50 [4],AC50 [6],AC50 [5],AC50 [7],AC50 [8]
CCN(CC)c1nc(C)cc(OP(=S)(OC)OC)n1,20 µM (active),inactive,20 µM (active),inactive,inactive,inactive,inactive,inactive,20 µM (active),14.6 µM (active),,,,,,,,,
COC(=O)NS(=O)(=O)c1ccc(N)cc1,,inactive,,inactive,inactive,inactive,inactive,inactive,,,inactive,inactive,inactive,inactive,,,,,
C=C(C)CN(CC)c1c([N+](=O)[O-])cc(C(F)(F)F)cc1[N+](=O)[O-],,inactive,20 µM (active),inactive,inactive,inactive,inactive,inactive,19.5 µM (active),,inactive,,,inactive,,,,,
O=C(O)c1c(Cl)ccc2cc(Cl)cnc12,,inactive,,inactive,inactive,inactive,inactive,inactive,,,inactive,inactive,inactive,inactive,,,,,
Nc1c(Cl)c(F)nc(OCC(=O)O)c1Cl,,inactive,,inactive,inactive,inactive,inactive,inactive,,,inactive,inactive,inactive,inactive,,,,,
CCCCC(C#N)(Cn1cncn1)c1ccc(Cl)cc1 (stereo unspecified),,inactive,,,inactive,inactive,inactive,inactive,,,inactive,inactive,inactive,inactive,1.12 µM (active),,,,
CCCC(=NOCC)C1=C(O)CC(CC(C)SCC)CC1=O (stereo unspecified),,inactive,,inactive,inactive,inactive,inactive,inactive,,,inactive,inactive,inactive,inactive,,,,,
N#Cc1c(Cl)cccc1Cl,,inactive,,inactive,inactive,inactive,inactive,inactive,,,inactive,inactive,inactive,inactive,,,,,
COP(=S)(OC)Oc1ccc([N+](=O)[O-])c(C)c1,,inactive,14 µM (active),inactive,inactive,,inactive,inactive,24.2 µM (active),13.2 µM (active),inactive,,,,,22.7 µM (active),,,
O=C1C2CC=CCC2C(=O)N1SC(Cl)(Cl)Cl (stereo unspecified),4.74 µM (active),inactive,6.95 µM (active),,,,,,1.85 µM (active),6.29 µM (active),,,,,32.2 µM (active),6.44 µM (active),22.5 µM (active),5.78 µM (active),12.1 µM (active)
CC(C)N1C(=O)c2ccccc2NS1(=O)=O,,inactive,13.4 µM (active),inactive,inactive,,inactive,inactive,,,inactive,,inactive,inactive,,0.144 µM (active),,,
COc1cc(OC)nc(NC(=O)NS(=O)(=O)c2ncccc2OCC(F)(F)F)n1,,inactive,,inactive,inactive,inactive,inactive,inactive,,,inactive,inactive,inactive,inactive,,,,,
CCSC(=O)N1CCCCCC1,,inactive,,inactive,inactive,inactive,inactive,inactive,,,inactive,inactive,inactive,inactive,,,,,
CCOc1nc(C(Cl)(Cl)Cl)ns1,,inactive,,inactive,inactive,inactive,inactive,inactive,,,inactive,inactive,inactive,inactive,,,,,
CC(C)N1C(=O)N(c2ccccc2)CSC1=NC(C)(C)C,27.3 µM (active),inactive,15.7 µM (active),inactive,inactive,,inactive,inactive,32 µM (active),,,,,inactive,,26.7 µM (active),,,
CCNP(=S)(OC)O/C(C)=C/C(=O)OC(C)C (stereo unspecified),,inactive,,inactive,inactive,inactive,inactive,inactive,,,inactive,inactive,inactive,inactive,,,,,
COCC(C)N(C(=O)CCl)c1c(C)csc1C (stereo unspecified),,inactive,,inactive,inactive,inactive,inactive,inactive,14.3 µM (active),,inactive,inactive,inactive,inactive,,,,,
CCOc1nc(F)cc2nc(S(=O)(=O)Nc3c(Cl)cccc3Cl)nn12,,inactive,,inactive,inactive,inactive,inactive,inactive,,,inactive,inactive,inactive,inactive,,,,,
Cc1nc(N(C)C)nc(OC(=O)N(C)C)c1C,,inactive,,inactive,inactive,inactive,inactive,inactive,,,inactive,inactive,inactive,inactive,,,,,
CCOc1cc(C(C)(C)C)ccc1C1COC(c2c(F)cccc2F)=N1 (stereo unspecified),22.8 µM (active),inactive,20 µM (active),,inactive,,,,6.95 µM (active),14.5 µM (active),,,,,5.08 µM (active),5.45 µM (active),,11.8 µM (active),20.4 µM (active)
